This is part of a sample that, as a whole, favours compounds with a hit. Of some 79,000 tested, about 15% had one in any assay. Unmarked numbers belong to inactive results. Calls of active or inactive are those of the source. Cut-off read from the data, not from the text of the source: active = growth inhibition above about 70%; inactive = the rest.
Assays:
[1] = NCI Yeast Anticancer Drug Screen. Data for the mec2-1 strain (AID 157); conditions: S. cerevisiae mec2-1 strain, active compounds read high
Outline: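 Using mec2-1 yeast: add compound, measure growth, express inhibition versus vehicle-treated cultures.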

[2] = NCI Yeast Anticancer Drug Screen. Data for the rad14 strain (AID 159);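 note: 0% = growth of vehicle-treated control cultures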; conditions: S. cerevisiae rad14 strain growth inhibition, active compounds read high
Outline: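 DNA repair-defective yeast, compound-exposed; % growth inhibition derived by comparison with vehicle-treated controls.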

[3] = NCI Yeast Anticancer Drug Screen. Data for the sgs1 mgt1 strain (AID 161);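 note: 0% = growth of cultures given vehicle only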; conditions: S. cerevisiae sgs1 mgt1 strain, active compounds read high
Outline: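 Percent growth inhibition was derived by comparing compound-exposed mutant yeast with vehicle-exposed cultures. The strain carries alterations in DNA damage repair.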

[4] = NCI Yeast Anticancer Drug Screen. Data for the cln2 rad14 strain (AID 165);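 note: 0% = growth equal to vehicle treated cultures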; conditions: S. cerevisiae cln2 rad14 strain, active compounds read high
Outline: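 Yeast strain cln2 rad14, bearing defects in cell cycle control and DNA repair, serves as the test system; values reflect growth inhibition compared with vehicle.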

[5] = NCI Yeast Anticancer Drug Screen. Data for the bub3 strain (AID 167); conditions: S. cerevisiae bub3 mutant strain, active compounds read high
Outline: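 In this screen, a yeast mutant lacking normal mitotic checkpoint function is challenged with compound. Relative growth versus vehicle gives the inhibition value.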

[6] = NCI Yeast Anticancer Drug Screen. Data for the wt2 strain (AID 169);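 note: 0% = growth of vehicle-treated yeast cultures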; conditions: S. cerevisiae wt2 strain growth inhibition, active compounds read high
Outline: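 Treated yeast vs. vehicle-treated yeast: growth inhibition determined.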

[7] = NCI Yeast Anticancer Drug Screen. Data for the mlh1 strain (AID 171);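 note: 0% = growth of vehicle-treated control cultures of the same strain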; conditions: S. cerevisiae mlh1 strain growth inhibition, active compounds read high
Outline: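 A yeast strain with a defined genetic lesion serves as the test organism. Cultures receive compound or vehicle, and growth is measured.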

[8] = NCI Yeast Anticancer Drug Screen. Data for the sgs1 strain (AID 173);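 note: 0% = growth of vehicle-only control cultures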; conditions: S. cerevisiae sgs1 mutant, active compounds read high
Outline: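 A genetically defined yeast mutant is incubated with the test compound, and its growth is compared to that of the same strain given vehicle.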

[9] = NCI Yeast Anticancer Drug Screen. Data for the mlh1 rad18 strain (AID 175); conditions: S. cerevisiae mlh1 rad18 strain growth inhibition, active compounds read high
Outline: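 Steps: expose repair-defective yeast to compound; measure growth; express inhibition against vehicle-treated controls.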

[10] = NCI Yeast Anticancer Drug Screen. Data for the rad18 strain (AID 177); conditions: S. cerevisiae rad18 mutant growth inhibition, active compounds read high
Outline: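 Measured value is growth inhibition of a yeast strain bearing a DNA repair alteration, referenced to vehicle-treated cells.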

[11] = NCI Yeast Anticancer Drug Screen. Data for the rad52 strain (AID 147);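 note: 0% = growth of vehicle-treated control cultures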; conditions: S. cerevisiae rad52 mutant growth inhibition, active compounds read high
Outline: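 Here a repair-compromised yeast strain receives each compound; its growth is then quantified and normalised to vehicle-only controls.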

[12] = NCI Yeast Anticancer Drug Screen. Data for the wt1 strain (AID 149);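 note: 0% = growth of vehicle-treated wt1 cultures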; conditions: S. cerevisiae wt1 strain (SPY 50644) growth inhibition, active compounds read high
Outline: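 wt1 strain grown with compound or vehicle; inhibition taken from the growth difference.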

[13] = NCI Yeast Anticancer Drug Screen. Data for the rad50EPP+ strain (AID 151);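 note: 0% = growth of vehicle-treated control cultures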; conditions: S. cerevisiae rad50 mutant strain, active compounds read high
Outline: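 Read-out is yeast growth inhibition relative to vehicle; cells used were the rad50EPP+ strain.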

[14] = NCI Yeast Anticancer Drug Screen. Data for the mgt1 strain (AID 153); conditions: S. cerevisiae mgt1 mutant growth inhibition, active compounds read high
Outline: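 Measured: inhibition of mgt1 yeast growth by compound, normalized to vehicle-treated cultures.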

[15] = NCI Yeast Anticancer Drug Screen. Data for the rad50 strain (AID 155);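 note: 0% = growth of vehicle-only cultures of the same strain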; conditions: S. cerevisiae rad50 strain growth inhibition, active compounds read high
Outline: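 DNA repair mutant yeast, compound exposure, growth read-out; inhibition is taken relative to vehicle.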

[16] = at 5.0 µM (retest, dose inferred, filed as 0.5)
[17] = at 50.0 µM (retest, dose inferred, filed as 5.0)

Work on `COc1cc2ccnc(-c3c4ccccc4c(N)c4c(OC)c(OC)ccc34)c2cc1OC` yielded a growth inhibition [1, 16] of 33%, a growth inhibition ([1]; at 11.0 µM) of 1% and a growth inhibition ([1]; at 33.0 µM) of 7%. It also gave a growth inhibition [1, 17] of 33%, a growth inhibition ([1]; at 50.0 µM) of -2.3% and a growth inhibition ([1]; at 100.0 µM) of 46%. The growth inhibition ([2]; at 1.2 µM) was 1%, the growth inhibition ([2]; at 3.7 µM) was 1% and the growth inhibition ([2]; at 11.0 µM) was 3%. The growth inhibition ([2]; at 33.0 µM) was 8%, the growth inhibition ([2]; at 100.0 µM) was 43% and the growth inhibition [3, 16] was 24%. For the same compound, the growth inhibition [3, 17] was 24%, the growth inhibition ([3]; at 50.0 µM) was -13.9% and the growth inhibition [4, 16] was 22%. It also gave a growth inhibition [4, 17] of 22%, a growth inhibition ([4]; at 50.0 µM) of 10.8% and a growth inhibition ([5]; at 1.2 µM) of -5%. The growth inhibition ([5]; at 3.7 µM) was 1%, the growth inhibition [5, 16] was -3% and the growth inhibition ([5]; at 11.0 µM) was 9%. It also gave a growth inhibition ([5]; at 33.0 µM) of -4%, a growth inhibition [5, 17] of -3% and a growth inhibition ([5]; at 50.0 µM) of 6.45%. It also gave a growth inhibition ([5]; at 100.0 µM) of 24%, a growth inhibition ([6]; at 1.2 µM) of -2% and a growth inhibition ([6]; at 3.7 µM) of -2%. The growth inhibition ([6]; at 11.0 µM) was -2%, the growth inhibition ([6]; at 33.0 µM) was 4% and the growth inhibition ([6]; at 100.0 µM) was 47%. It also gave a growth inhibition ([7]; at 1.2 µM) of -4%, a growth inhibition ([7]; at 3.7 µM) of -2% and a growth inhibition ([7]; at 11.0 µM) of 0%. For the same compound, the growth inhibition ([7]; at 33.0 µM) was 2%, the growth inhibition ([7]; at 100.0 µM) was 52% and the growth inhibition ([8]; at 1.2 µM) was -1%. For the same compound, the growth inhibition ([8]; at 3.7 µM) was 1%, the growth inhibition ([8]; at 11.0 µM) was 6% and the growth inhibition ([8]; at 33.0 µM) was 23%. The growth inhibition ([8]; at 100.0 µM) was 70% (active), the growth inhibition [9, 16] was 23% and the growth inhibition [9, 17] was 23%. The growth inhibition ([9]; at 50.0 µM) was 72.7% (active), the growth inhibition ([10]; at 1.2 µM) was 0% and the growth inhibition ([10]; at 3.7 µM) was -5%. For the same compound, the growth inhibition ([10]; at 11.0 µM) was 8%, the growth inhibition ([10]; at 33.0 µM) was 31% and the growth inhibition ([10]; at 100.0 µM) was 74% (active).
`Nc1nc2ccc(NCc3ccc(C(=O)NC(CCC(=O)O)C(=O)O)cc3)cc2c(=O)[nH]1` (stereo unspecified) showed a growth inhibition ([11]; at 1.2 µM) of -15%, a growth inhibition ([11]; at 3.7 µM) of -35% and a growth inhibition ([11]; at 11.0 µM) of -21%. For the same compound, the growth inhibition ([11]; at 33.0 µM) was 32%, the growth inhibition ([11]; at 100.0 µM) was 74% (active) and the growth inhibition ([12]; at 1.2 µM) was -6%. The growth inhibition ([12]; at 3.7 µM) was -17%, the growth inhibition ([12]; at 11.0 µM) was -19% and the growth inhibition ([12]; at 33.0 µM) was 3%. The growth inhibition ([12]; at 100.0 µM) was 55%, the growth inhibition ([13]; at 1.2 µM) was 7% and the growth inhibition ([13]; at 3.7 µM) was -24%. It also gave a growth inhibition ([13]; at 11.0 µM) of -9%, a growth inhibition ([13]; at 33.0 µM) of -18% and a growth inhibition ([13]; at 100.0 µM) of 5%. It also gave a growth inhibition ([14]; at 1.2 µM) of -14%, a growth inhibition ([14]; at 3.7 µM) of -14% and a growth inhibition ([14]; at 11.0 µM) of -24%. For the same compound, the growth inhibition ([14]; at 33.0 µM) was 0%, the growth inhibition ([14]; at 100.0 µM) was 26% and the growth inhibition ([15]; at 1.2 µM) was 7%. The growth inhibition ([15]; at 3.7 µM) was -19%, the growth inhibition [15, 16] was 3% and the growth inhibition ([15]; at 11.0 µM) was 9%. For the same compound, the growth inhibition ([15]; at 33.0 µM) was 23%, the growth inhibition [15, 17] was 18% and the growth inhibition ([15]; at 50.0 µM) was 22.1%. For the same compound, the growth inhibition ([15]; at 100.0 µM) was 77% (active), the growth inhibition ([1]; at 1.2 µM) was -4% and the growth inhibition ([1]; at 3.7 µM) was 1%. The growth inhibition [1, 16] was -3%, the growth inhibition ([1]; at 11.0 µM) was 8% and the growth inhibition ([1]; at 33.0 µM) was 92% (active). For the same compound, the growth inhibition [1, 17] was 81% (active), the growth inhibition ([1]; at 50.0 µM) was 75.3% (active) and the growth inhibition ([1]; at 100.0 µM) was 97% (active). For the same compound, the growth inhibition ([2]; at 1.2 µM) was -20%, the growth inhibition ([2]; at 3.7 µM) was -19% and the growth inhibition ([2]; at 11.0 µM) was -31%. The growth inhibition ([2]; at 33.0 µM) was -5%, the growth inhibition ([2]; at 100.0 µM) was 55% and the growth inhibition [3, 16] was 21%. The growth inhibition [3, 17] was 18%, the growth inhibition ([3]; at 50.0 µM) was 25% and the growth inhibition [4, 16] was 25%. The growth inhibition [4, 17] was 25%, the growth inhibition ([4]; at 50.0 µM) was 8.85% and the growth inhibition ([5]; at 1.2 µM) was -7%. The growth inhibition ([5]; at 3.7 µM) was 6%, the growth inhibition [5, 16] was 12% and the growth inhibition ([5]; at 11.0 µM) was -4%. The growth inhibition ([5]; at 33.0 µM) was 6%, the growth inhibition [5, 17] was -24% and the growth inhibition ([5]; at 50.0 µM) was 30.9%. The growth inhibition ([5]; at 100.0 µM) was 76% (active), the growth inhibition ([6]; at 1.2 µM) was -24% and the growth inhibition ([6]; at 3.7 µM) was -23%. For the same compound, the growth inhibition ([6]; at 11.0 µM) was -22%, the growth inhibition ([6]; at 33.0 µM) was -26% and the growth inhibition ([6]; at 100.0 µM) was -17%. The growth inhibition ([7]; at 1.2 µM) was -5%, the growth inhibition ([7]; at 3.7 µM) was 2% and the growth inhibition ([7]; at 11.0 µM) was 0%. For the same compound, the growth inhibition ([7]; at 33.0 µM) was 11%, the growth inhibition ([7]; at 100.0 µM) was 39% and the growth inhibition ([8]; at 1.2 µM) was -3%. For the same compound, the growth inhibition ([8]; at 3.7 µM) was 9%, the growth inhibition ([8]; at 11.0 µM) was 6% and the growth inhibition ([8]; at 33.0 µM) was 6%. It also gave a growth inhibition ([8]; at 100.0 µM) of 51%, a growth inhibition [9, 16] of 6% and a growth inhibition [9, 17] of 2%. It also gave a growth inhibition ([9]; at 50.0 µM) of 59.4%, a growth inhibition ([10]; at 1.2 µM) of -11% and a growth inhibition ([10]; at 3.7 µM) of 1%. For the same compound, the growth inhibition ([10]; at 11.0 µM) was -12%, the growth inhibition ([10]; at 33.0 µM) was 5% and the growth inhibition ([10]; at 100.0 µM) was 63%.

Reference: PubChem BioAssay (NCI)
